According to PubChem BioAssay (NCI):
Compounds without any hit were thinned out: in the full panel of roughly 83,000, 20% have a hit.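 Single-concentration screen, 48 h exposure, 96-well plates. Endpoint: percent growth. Below 10 = active.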 Active and inactive are the calls of the source.

What was measured:
Assay in all cases: NCI-60 one-dose screen, 48 h (100 = growth as untreated, 0 = no growth, -100 = all killed)
Conditions in all cases: 10 µM unless noted
NCI-H23 lung = system: NCI-H23 lung
NCI-H226 lung = system: NCI-H226 lung
NCI-H322M lung = system: NCI-H322M lung
HOP-62 NSCLC = system: HOP-62 NSCLC
NCI-H460 lung = system: NCI-H460 lung
HOP-92 NSCLC = system: HOP-92 NSCLC
NCI-H522 lung = system: NCI-H522 lung
A549/ATCC NSCLC = system: A549/ATCC NSCLC
786-0 renal = system: 786-0 renal
COLO 205 colon = system: COLO 205 colon

Measured: growth

CCOC(=O)c1c(C(F)(F)F)n([O-])c2ccc(Cl)cc2[n+]1=O
active: NCI-H226 lung 3.03% | NCI-H322M lung 6.75% | HOP-62 NSCLC -65.6% | NCI-H460 lung -78.5% | HOP-92 NSCLC -78.2% | NCI-H522 lung -59.4% | A549/ATCC NSCLC -39.6% | 786-0 renal -73.8% | COLO 205 colon -59.2%
inactive: NCI-H23 lung 14.8%

COc1ccc(Nc2nc(SCC(C)C)nc(-c3ccc(F)cc3)c2C#N)cc1
inactive: NCI-H23 lung 79.1% | NCI-H226 lung 75.1% | NCI-H322M lung 97% | HOP-62 NSCLC 73.8% | NCI-H460 lung 52.4% | HOP-92 NSCLC 77.2% | NCI-H522 lung 35.5% | A549/ATCC NSCLC 62.5% | 786-0 renal 60.8% | COLO 205 colon 72.4%

COc1ccc(C(=S)c2cc(OC)c(OC)c(OC)c2)cc1OC(=O)CCl
inactive: NCI-H23 lung 31.4% | NCI-H226 lung 103% | NCI-H322M lung 42.4% | HOP-62 NSCLC 30.9% | HOP-92 NSCLC 54.8% | NCI-H522 lung 12.9% | A549/ATCC NSCLC 21.2% | 786-0 renal 27.4% | COLO 205 colon 16.7%
active: NCI-H460 lung 7.23%

NC(=O)C(O)(c1ccccc1)c1ccccc1
inactive: NCI-H23 lung 101% | NCI-H226 lung 99.2% | NCI-H322M lung 105% | HOP-62 NSCLC 91.6% | NCI-H460 lung 104% | HOP-92 NSCLC 83.2% | NCI-H522 lung 84.2% | A549/ATCC NSCLC 91% | 786-0 renal 102% | COLO 205 colon 115%

COC(=O)/C=C/c1cc(OC)c2c(c1)[C@@H](C(=O)OC)[C@H](c1ccc(OC)c(OC)c1)O2
inactive: NCI-H23 lung 38.9% | NCI-H226 lung 79.4% | NCI-H322M lung 98.3% | HOP-62 NSCLC 24.9% | NCI-H460 lung 59.7% | HOP-92 NSCLC 66.8% | NCI-H522 lung 22.1% | A549/ATCC NSCLC 67.2% | 786-0 renal 37.9% | COLO 205 colon 23.9%

CSc1nc(-c2ccco2)c2c(N)[nH]nc2n1
inactive: NCI-H23 lung 97.7% | NCI-H226 lung 102% | NCI-H322M lung 97.8% | HOP-62 NSCLC 84.6% | NCI-H460 lung 97.6% | HOP-92 NSCLC 109% | NCI-H522 lung 79.4% | A549/ATCC NSCLC 100% | 786-0 renal 93.4% | COLO 205 colon 123%

COc1ccc2nc(-c3ccc(Cl)cc3)cc(-c3nnc(SCC(=O)Nc4ccc(/C(C)=N\O)cc4)o3)c2c1
active: NCI-H23 lung 2.74% | NCI-H460 lung -31.2% | NCI-H522 lung 9.31% | A549/ATCC NSCLC -9.66%
inactive: NCI-H226 lung 22.8% | NCI-H322M lung 57.4% | HOP-62 NSCLC 60% | HOP-92 NSCLC 19.1% | 786-0 renal 25.9% | COLO 205 colon 56.1%

N#CCNc1ccc(C(=O)O)cc1
inactive: NCI-H23 lung 101% | NCI-H226 lung 95.3% | NCI-H322M lung 114% | HOP-62 NSCLC 98.3% | NCI-H460 lung 103% | HOP-92 NSCLC 94% | NCI-H522 lung 90.4% | A549/ATCC NSCLC 87% | 786-0 renal 104% | COLO 205 colon 110%

N#C/C(=C/c1ccc(O)c([N+](=O)[O-])c1)c1nc(-c2ccc([N+](=O)[O-])cc2)cs1
inactive: NCI-H23 lung 13.6% | NCI-H226 lung 52% | NCI-H322M lung 52.8% | HOP-62 NSCLC 86.8% | NCI-H460 lung 20.5% | NCI-H522 lung 11.2% | A549/ATCC NSCLC 27.1% | 786-0 renal 51.9% | COLO 205 colon 51.2%
active: HOP-92 NSCLC -8.22%

C=CCn1c(SCC(=O)Nc2ccc(C(=O)/C=C/c3cc(OC)c(OC)c(OC)c3)cc2)nnc1-c1ccccc1
inactive: NCI-H23 lung 93% | NCI-H226 lung 88.5% | NCI-H322M lung 104% | HOP-62 NSCLC 117% | NCI-H460 lung 89.8% | HOP-92 NSCLC 150% | NCI-H522 lung 82.8% | A549/ATCC NSCLC 85.1% | 786-0 renal 93.1% | COLO 205 colon 101%

O=C1NC(c2ccc(F)cc2)N=C2C(c3ccccc3)=NOC12 (stereo not given)
inactive: NCI-H23 lung 107% | NCI-H226 lung 99.9% | NCI-H322M lung 109% | HOP-62 NSCLC 96.5% | NCI-H460 lung 112% | HOP-92 NSCLC 103% | NCI-H522 lung 92.1% | A549/ATCC NSCLC 90.7% | 786-0 renal 96.8% | COLO 205 colon 116%

COc1cc(NC(=O)c2cc(O)c(C/C=C(\C)CCC=C(C)C)c(O)c2)cc2c1O[C@]1(C)CC[C@@H](O)C(C)(C)[C@H]1C2
inactive: NCI-H23 lung 25.1% | NCI-H226 lung 38% | NCI-H322M lung 41.5% | HOP-62 NSCLC 12.1% | NCI-H460 lung 11.4% | NCI-H522 lung 12.8% | A549/ATCC NSCLC 14.5%
active: HOP-92 NSCLC -9.24% | 786-0 renal -19% | COLO 205 colon -22.3%

Nc1ccc(C2=NN(C(=O)c3cc(-c4ccc(Cl)cc4)nc4ccccc34)C(c3ccccc3)C2)cc1 (stereo not given)
inactive: NCI-H23 lung 43.6% | NCI-H226 lung 53% | NCI-H322M lung 45.7% | HOP-62 NSCLC 35.4% | NCI-H460 lung 18.8% | HOP-92 NSCLC 50.9% | NCI-H522 lung 24% | A549/ATCC NSCLC 40.7% | 786-0 renal 21.7% | COLO 205 colon 30%
